Laboratory results from PubChem BioAssay AID623901 (Broad Institute, 2012).
In all, about 340,000 compounds went through this assay and about 470 (0.14%) were called active. This is one part of a sample in which actives are shown more often than they occur. A number with no mark means an inactive call.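 How the source made its calls: active means mean activation of 30% or more, with every replicate also reaching 30%; inconclusive means mean activation of 30% or more but some replicate falls short; inactive means the rest.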

assay: small molecules raising miR-122 sensor signal – cell-based, Huh7 psiCHECK-miR122, Renilla luciferase, single point, primary screen (AID 623901); settings: 48 h, at 12.5 µM, stronger effect = higher value;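 further: 0% = median of neutral control wells and 100% = median of positive control wells; higher luciferase signal means stronger suppression of miR-122 activity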

| Structure (SMILES) | activation |
| --- | --- |
| COc1ccc(OC)c(-n2cc3c(=O)n(C)c(=O)n(C)c3c2)c1 | -102% |
| CC(C)CC#Cc1cnc2c(c1)C(=O)N([C@H](C)CO)C[C@H](C)[C@H](CN(C)C(=O)Nc1ccccc1F)O2 | 4.61% |
| C[C@H]1CN([C@@H](C)CO)S(=O)(=O)c2ccc(C#CCN(C)C)cc2O[C@H]1CN(C)C(=O)CN(C)C | 8.35% |
| C[C@H](CO)N1C[C@H](C)[C@H](CN(C)S(=O)(=O)c2ccccc2)Oc2ncc(-c3cccc(C(F)(F)F)c3)cc2C1=O | 11.3% |
| CC1=C(C)CC(C(=O)NNC(=O)c2ccccc2O)C(C(=O)O)C1 (configuration not stated) | -151% |
| C[C@@H]1CN([C@@H](C)CO)C(=O)c2cc(-c3cncnc3)cnc2O[C@@H]1CN(C)Cc1ccncc1 | -14.3% |
| C[C@H](CO)N1C[C@H](C)[C@@H](CN(C)C(=O)C2CC2)Oc2cc(C#CC3CC3)ccc2S1(=O)=O | -21% |
| C[C@H]1CN([C@@H](C)CO)C(=O)c2cc(/C=C/c3ccccc3)cnc2O[C@H]1CN(C)Cc1cccc(C(=O)O)c1 | 8.03% |
| COCC#Cc1cnc2c(c1)C(=O)N([C@@H](C)CO)C[C@@H](C)[C@@H](CN(C)C(=O)Nc1ccccc1OC)O2 | 1.08% |
| CCC(=O)Nc1ccc2c(c1)OC[C@H](C)N(C(=O)c1ccccc1F)C[C@@H](C)[C@H](OC)CN(C)C2=O | -3.57% |
| CCC(=O)N(C)C[C@@H]1Oc2ncc(C#CCC3CCCC3)cc2C(=O)N([C@@H](C)CO)C[C@H]1C | 7.03% |
| COc1ccc(-c2cc(NC(C)=O)c3ncc(-c4cc(OC)c(OC)c(OC)c4)n3c2)cn1 | -107% |
| CCOC(=O)c1c(S(=O)(=O)Nc2cccc(Cl)c2)c(C)n(C)c1C | -92% |
| CCC(=O)N(C)C[C@@H]1Oc2cc(C#C[C@H](C)O)ccc2S(=O)(=O)N([C@@H](C)CO)C[C@H]1C | -2.5% |
| C[C@@H]1CN([C@@H](C)CO)C(=O)c2cc(C#Cc3ccccc3)cnc2O[C@H]1CN(C)C(=O)c1ccccn1 | 5.71% |
| COc1ccccc1CNc1nc(Nc2ccccc2Cl)c2sccc2n1 | 44.5% (active) |
| COCC#Cc1cnc2c(c1)C(=O)N([C@H](C)CO)C[C@H](C)[C@H](CN(C)C(=O)Nc1ccccc1OC)O2 | 0.317% |
| C[C@@H]1CN([C@H](C)CO)S(=O)(=O)c2ccc(C#Cc3ccccc3F)cc2O[C@@H]1CN(C)C(=O)c1ccc2c(c1)OCO2 | 48.9% (active) |
| C[C@@H]1CN([C@H](C)CO)C(=O)c2cc(-c3ccccc3F)cnc2O[C@H]1CN(C)C(=O)NC1CCCCC1 | -3.04% |
| CNC[C@@H]1Oc2cc(-c3ccccc3OC)ccc2S(=O)(=O)N([C@H](C)CO)C[C@H]1C | -5.6% |
| COc1ccccc1C#Cc1ccc2c(c1)O[C@@H](CN(C)Cc1cncnc1)[C@H](C)CN([C@@H](C)CO)S2(=O)=O | 8.43% |
| COCC#Cc1cnc2c(c1)C(=O)N([C@@H](C)CO)C[C@@H](C)[C@@H](CN(C)S(=O)(=O)c1cccc(OC)c1)O2 | -3.48% |
| CCOc1ccccc1NC(=O)Cn1nnc(C(=O)NCc2cccs2)c1N | -94.8% |

| Structure (SMILES) | activation |
| --- | --- |
| COCC(=O)N(C)C[C@H]1Oc2cc(Br)ccc2S(=O)(=O)N([C@H](C)CO)C[C@H]1C | -1.48% |
| CO[C@@H]1CN(C)C(=O)c2ccc(NC(=O)C3CCC3)cc2OC[C@H](C)NC[C@H]1C | 1.3% |
| COc1ccc(F)cc1S(=O)(=O)Nc1ccc2c(c1)OCO2 | -99.7% |
| C[C@H](CO)N1C[C@H](C)[C@@H](CN(C)C(=O)C2CCOCC2)Oc2cc(-c3ccc(C(=O)N(C)C)cc3)ccc2S1(=O)=O | -12.2% |
| C[C@@H]1CN([C@@H](C)CO)S(=O)(=O)c2ccc(C#CCC3CCCC3)cc2O[C@H]1CN(C)C(=O)CC1CC1 | -4.63% |
| C[C@H](CO)N1C[C@H](C)[C@@H](CN(C)Cc2ccc3c(c2)OCO3)Oc2c(NC(=O)C3CCOCC3)cccc2C1=O | -319% |
| C[C@H](CO)N1C[C@H](C)[C@H](CN(C)S(=O)(=O)c2cccc(F)c2)Oc2ncc(/C=C/c3ccccc3)cc2C1=O | -2.26% |
| O=C(NNC(=O)c1ccccc1O)c1ccccc1O | -530% |
| C[C@H]1CN([C@@H](C)CO)C(=O)c2cc(-c3ccccc3F)cnc2O[C@@H]1CN(C)C(=O)C1CCCCC1 | 4.49% |
| COCC#Cc1ccc2c(c1)O[C@H](CN(C)C(=O)C1CCOCC1)[C@@H](C)CN([C@@H](C)CO)S2(=O)=O | -2.66% |
| CNC[C@@H]1Oc2cc(C#CC3CCCC3)ccc2S(=O)(=O)N([C@@H](C)CO)C[C@@H]1C | 32.4% (active) |
| COc1ccc(C(CCN(Cc2ccc(OC)c(OC)c2)C(=O)CCl)c2ccccc2)cc1 (configuration not stated) | 34.7% (active) |
| CCCC#Cc1cnc2c(c1)C(=O)N([C@H](C)CO)C[C@H](C)[C@@H](CN(C)Cc1ccccc1)O2 | 2.96% |
| CNC[C@H]1Oc2cc(-c3ccc(OC)cc3)ccc2S(=O)(=O)N([C@H](C)CO)C[C@@H]1C | -1.22% |
| C[C@H](CO)N1C[C@H](C)[C@@H](CN(C)C(=O)Cc2ccncc2)Oc2ncc(C#CCN(C)C)cc2C1=O | 3.61% |
| Cc1cccc(-n2ncc(Cl)c(Cl)c2=O)c1 | 69.6% (active) |
| C[C@H](CO)N1C[C@H](C)[C@@H](CN(C)Cc2ccncc2)Oc2ncc(C#CC3CC3)cc2C1=O | -22.7% |
| CCCNC(=O)N(C)C[C@H]1Oc2ncc(C#C[C@@H](C)O)cc2C(=O)N([C@@H](C)CO)C[C@@H]1C | 7.15% |
| COc1ccc(C#Cc2cnc3c(c2)C(=O)N([C@@H](C)CO)C[C@H](C)[C@@H](CN(C)CC2CCOCC2)O3)cc1 | 0.272% |
| COc1ccccc1-c1cnc2c(c1)C(=O)N([C@H](C)CO)C[C@H](C)[C@H](CN(C)C(=O)CN(C)C)O2 | -1.92% |
| CCC(=O)N(C)C[C@@H]1Oc2ncc(C#C[C@H](C)O)cc2C(=O)N([C@@H](C)CO)C[C@@H]1C | -1.06% |
| C[C@H]1CN([C@@H](C)CO)S(=O)(=O)c2ccc(C#Cc3ccccc3F)cc2O[C@@H]1CN(C)C(=O)c1ccc2c(c1)OCO2 | 48% (active) |
| COc1ccc(C)cc1S(=O)(=O)Nc1cc2c3c(c1)CCC(=O)N3CCC2 | -150% |

| Structure (SMILES) | activation |
| --- | --- |
| O=C(Nc1ccc(F)cc1)N1CCCCN2[C@H](CO)[C@H](c3ccc(C#Cc4ccccc4)cc3)[C@H]2C1 | 34.6% (active) |
| COc1ccccc1-c1ccc2c(c1)O[C@H](CN(C)S(=O)(=O)c1ccc(C)cc1)[C@@H](C)CN([C@H](C)CO)S2(=O)=O | 2.3% |
| COc1ccc(C(C#N)Nc2ccc(C)cc2)cc1 (configuration not stated) | 49.7% (active) |
| CO[C@H]1CN(C)C(=O)c2cc(NC(C)=O)ccc2OC[C@H](C)N(C(=O)CN(C)C)C[C@@H]1C | -4.03% |
| C[C@H](O)C#Cc1ccc2c(c1)O[C@@H](CN(C)Cc1cccnc1)[C@H](C)CN([C@H](C)CO)S2(=O)=O | 0.774% |
| C[C@@H]1CN([C@@H](C)CO)C(=O)c2cc(-c3cncnc3)cnc2O[C@H]1CN(C)Cc1cncnc1 | 9.2% |
| COc1ccccc1-c1ccc2c(c1)O[C@@H](CN(C)C(=O)Nc1ccccc1)[C@H](C)CN([C@@H](C)CO)S2(=O)=O | -1.07% |
| O=C(CC(O)(C(F)(F)F)C(F)(F)F)Nc1ccc(Cl)c(Cl)c1 | 63% (active) |
| CCCC#Cc1ccc2c(c1)O[C@@H](CN(C)C(=O)CC)[C@H](C)CN([C@H](C)CO)S2(=O)=O | -21.9% |
| COc1ccc(CN(C)C[C@@H]2Oc3ccc(NS(=O)(=O)c4ccc(OC)cc4)cc3C(=O)N([C@H](C)CO)C[C@H]2C)cc1 | -2.32% |
| CCCN1C[C@@H](C)[C@@H](OC)CN(C)C(=O)c2ccc(NS(C)(=O)=O)cc2OC[C@@H]1C | -0.143% |
| C[C@H]1CN([C@@H](C)CO)S(=O)(=O)c2ccc(-c3cccc(C#N)c3)cc2O[C@H]1CN(C)C(=O)c1ccccc1 | 4.92% |
| CNC[C@@H]1Oc2cc(C#CCC3CCCC3)ccc2S(=O)(=O)N([C@H](C)CO)C[C@H]1C | 14.9% |
| Cc1ccc(C(=O)Nc2ccccc2-c2ccccc2)cc1S(=O)(=O)Nc1ccccc1 | -94% |
| C[C@@H]1CN([C@@H](C)CO)S(=O)(=O)c2ccc(C#Cc3ccccc3)cc2O[C@@H]1CN(C)C(=O)Nc1ccccc1 | -3.74% |
| COc1ccccc1-c1cnc2c(c1)C(=O)N([C@H](C)CO)C[C@@H](C)[C@@H](CN(C)CC1CCCC1)O2 | 5.29% |
| COCC#Cc1cnc2c(c1)C(=O)N([C@@H](C)CO)C[C@@H](C)[C@H](CN(C)C(=O)Nc1ccccc1OC)O2 | -17.8% |
| CCCC#Cc1ccc2c(c1)O[C@@H](CN(C)C(=O)CC)[C@@H](C)CN([C@H](C)CO)S2(=O)=O | -16.6% |
| C[C@@H]1CN([C@@H](C)CO)S(=O)(=O)c2ccc(C#C[C@@H](C)O)cc2O[C@@H]1CN(C)C(=O)Cc1ccccn1 | 2.54% |
| Cc1cc(C)cc(NS(=O)(=O)c2ccc(F)cc2)c1 | -117% |
| O=C(NC(Nc1nc2ccc([N+](=O)[O-])cc2s1)(C(F)(F)F)C(F)(F)F)c1ccccc1 | 45.7% (active) |
